The structures appear in SMILES notation. Records with an inconclusive call do not appear. Where a call stands in place of a potency, no number is given. Values without a mark were called inactive. The source made the active and inactive calls. Calls come from the whole dose curve; as a rule, active = well fitted curve in the direction sought with a large enough effect; inconclusive = small, poorly fitted or top-dose-only effect, or another doubt; inactive = no such curve, though single readings can be large; an effect the other way counts as inactive or inconclusive.

For assay [1], the target named is Aldehyde dehydrogenase, mitochondrial (Homo sapiens) (UniProt P05091). Put plainly: qHTS for Inhibitors of the Aldehyde Dehydrogenase Family (ALDH2) Primary screen (AID 2061308). Note: nearly all actives have a fitted effect of over 55% in size. The following applies: ALDH2 enzyme inhibition qHTS, 1536-well; series mostly up to 56 µM.
Assay [2] deals with Retinaldehyde dehydrogenase 3 (Homo sapiens) (UniProt P47895). Put plainly: qHTS for Inhibitors of the Aldehyde Dehydrogenase Family (ALDH1A3) Primary screen (AID 2061315). The following applies: ALDH inhibition qHTS; series mostly up to 56 µM.

`CCOC(=O)C1CCN(C(=O)C2(NC(=O)Nc3ccccc3Cl)CCCC2)CC1`: the Potency result in assay [1] and in assay [2] was “inactive” each time.
As to `Cn1cc(Br)c(C2N=C(Nc3nc4ccccc4o3)NC3=C2C(=O)CCC3)n1` (stereo unspecified), the Potency entry in assay [1] and in assay [2] was “inactive” each time.
With `Cc1[nH]c2ccccc2c1P(=S)(c1ccccc1)c1ccccc1`, the Potency result in assay [1] and in assay [2] was “inactive” each time.
Consider `COC(=O)C12C(=O)C(C)(O)C(=O)C1(C)C(C)=CC1C3(C=O)CCC(OC(C)=O)C(C)(C)C3CCC12C` (stereo unspecified), for which the Potency result in assay [1] and in assay [2] was “inactive” each time.
With `CC(=O)OC[C@]12C[C@H](OC(=O)CC(C)C)C(C)=C[C@H]1O[C@@H]1[C@H](O)C[C@@]2(C)[C@]12CO2`, the Potency entry in assay [1] and in assay [2] was “inactive” each time.
As for `CCOc1ccc(CCNC(=O)c2cc3ccncc3n2Cc2cccc(C)c2)cc1OCC`, the Potency entry in assay [1] and in assay [2] was “inactive” in each case.
With `CC(C)[C@H]1OC(=O)[C@H](Cc2ccccc2)N(C)C(=O)[C@@H](C(C)C)OC(=O)[C@H](Cc2ccccc2)N(C)C(=O)[C@@H](C(C)C)OC(=O)[C@H](Cc2ccccc2)N(C)C1=O`, the Potency result in assay [1] and in assay [2] was “inactive” each time.
As to `Cc1ccccc1C1=CCN(C)CC1`, the Potency result in assay [1] and in assay [2] was “inactive” each time.
For `CCOc1ccc(CCNC(=O)c2cc3ccccc3n2Cc2cccc(C)n2)cc1OCC`, the Potency entry in assay [1] and in assay [2] was “inactive” in each case.
As for `C[C@H]1O[C@@H](O[C@H]2C[C@@H](O)[C@]3(CO)C4C(CC[C@]3(O)C2)[C@@]2(O)CC[C@H](C3=CC(=O)OC3)[C@@]2(C)C[C@H]4O)[C@@H](O)[C@@H](O)[C@H]1O` (stereo partly specified), the Potency entry in assay [1] and in assay [2] was “inactive” in each case.
Turning to `C[C@H]1C/C=C/[C@H]2[C@@H]3O[C@]3(C)[C@@H](C)[C@H]3[C@H](Cc4ccccc4)NC(=O)[C@]32OC(=O)O/C=C/[C@@](C)(O)C1=O`, the Potency entry in assay [1] and in assay [2] was “inactive” in each case.
Turning to `CCc1nn2c(=O)cc(N3CCN(C)CC3)nc2s1`, the Potency result in assay [1] and in assay [2] was “inactive” each time.
Turning to `O=S(=O)(Nc1cccc2ccncc12)c1ccc(NCc2cccc(Cl)c2O)cc1`, the Potency result in assay [1] and in assay [2] was “inactive” in each case.
As to `Cc1ccc2nc(NC3=NC(c4[nH]ncc4Cl)C4=C(CCCC4=O)N3)oc2c1` (stereo unspecified), the Potency result in assay [1] and in assay [2] was “inactive” each time.
Take `Cc1cc(-c2nnc3n2CCCCC3)c(C)n1-c1ccc(Cl)cc1`: the Potency result in assay [1] and in assay [2] was “inactive” each time.
`CCc1nn2c(=O)c(C)c(N3CCNCC3)nc2s1`: the Potency entry in assay [1] and in assay [2] was “inactive” each time.
`C[C@H]1O[C@@H](O[C@H]2CC[C@]3(C=O)C4CC[C@]5(C)[C@@H](C6=CC(=O)OC6)CC[C@]5(O)[C@@H]4CC[C@]3(O)C2)C[C@@H](O)[C@@H]1O` (stereo partly specified): the Potency result in assay [1] and in assay [2] was “inactive” in each case.
For the compound `COc1ccc(CCNCc2ccc(OC)c3ccccc23)cc1`, the Potency entry in assay [1] and in assay [2] was “inactive” in each case.
For the compound `COC1CC(O[C@H]2CC[C@]3(C=O)C4CC[C@]5(C)[C@@H](C6=CC(=O)OC6)CC[C@]5(O)[C@@H]4CC[C@]3(O)C2)OC(C)C1O[C@@H]1O[C@H](CO)[C@@H](O)[C@H](O)[C@H]1O` (stereo partly specified), the Potency entry in assay [1] and in assay [2] was “inactive” throughout.
As to `CCOc1ccc(CCNC(=O)c2cc3cccnc3n2Cc2cccc(C)c2)cc1OCC`, the Potency entry in assay [1] and in assay [2] was “inactive” each time.
Regarding `CO[C@H]1C[C@H](O[C@H]2CC[C@]3(CO)[C@H]4CC[C@]5(C)[C@@H](C6=CC(=O)OC6)CC[C@]5(O)[C@@H]4CC[C@]3(O)C2)O[C@H](C)[C@H]1O`, the Potency entry in assay [1] and in assay [2] was “inactive” in each case.
For `C[C@H]1O[C@@H](n2cnc3c(N)ncnc32)C[C@@H]1O`, the Potency entry in assay [1] and in assay [2] was “inactive” throughout.
As to `CC1=CC2/C=C(\C)CCC(O)C3OC(C)(C)OC3CC(=O)OC23C(=O)NC(CC(C)C)C3C1C` (stereo unspecified), the Potency result in assay [1] and in assay [2] was “inactive” throughout.
In the case of `OC(CNc1ccccc1)Cn1c2ccc(Br)cc2c2cc(Br)ccc21` (stereo unspecified), the Potency entry in assay [1] and in assay [2] was “inactive” in each case.
Regarding `C/C=C(\C)C(=O)O[C@@H]1[C@@H](C)[C@]2(O)C3C=C(C)C(=O)[C@@]3(O)CC(CO)=C[C@H]2C2C(C)(C)[C@@]21OC(=O)C(C)CC` (stereo partly specified), the Potency entry in assay [1] and in assay [2] was “inactive” each time.
Regarding `CO[C@H]1[C@H](O)[C@H](O[C@H]2CC[C@]3(C)C4CC[C@]5(C)[C@H](C6=CC(=O)OC6)CC[C@]5(O)C4CC[C@@H]3C2)O[C@@H](C)[C@@H]1O` (stereo partly specified), the Potency result in assay [1] and in assay [2] was “inactive” each time.
For `COc1cccc(CNc2ccc(S(=O)(=O)Nc3cccc(-c4ccccc4)c3)cc2)c1O`, the Potency entry in assay [1] and in assay [2] was “inactive” throughout.
With `C#C[C@]1(O)CC[C@H]2[C@@H]3CC[C@H]4Cc5nc6nc7ccccc7n6cc5C[C@]4(C)[C@H]3CC[C@@]21C`, the Potency result in assay [1] and in assay [2] was “inactive” each time.
Regarding `C=C1[C@@H](C)C2[C@H](Cc3ccccc3)NC(=O)[C@@]23C(/C=C/C[C@H](C)C[C@@](C)(O)/C=C/[C@@H]3OC(C)=O)[C@@H]1O` (stereo partly specified), the Potency result in assay [1] and in assay [2] was “inactive” each time.
`Cc1ccccc1[C@@H](C(=O)NC1CCCCC1)N(C(=O)Cn1ccnc1C)c1cccc(F)c1`: the Potency result in assay [1] and in assay [2] was “inactive” throughout.
Take `CC(=O)O[C@H]1C[C@@H](C)O[C@H]2O[C@@H]3CC4CC[C@@H]5C(CC[C@]6(C)[C@@H](C7=CC(=O)OC7)CC[C@]56O)[C@@]4(C=O)C[C@H]3O[C@]21O` (stereo partly specified): the Potency entry in assay [1] and in assay [2] was “inactive” in each case.
For the compound `COc1cc(O)c2c(c1)/C=C/C[C@@H](O)[C@@H](O)C(=O)CCC[C@H](C)OC2=O`, the Potency result in assay [1] and in assay [2] was “inactive” throughout.
Take `N#Cc1ccc(NC(=O)Nc2nnc(-c3ccncc3)s2)cc1C(F)(F)F`: the Potency entry in assay [1] and in assay [2] was “inactive” in each case.

(Values after PubChem BioAssay (NCATS).)
